The source of these data is PubChem BioAssay (NCATS).

Assay [1] can be described thus: Drug repurposing screens with cells derived from glioblastoma tumor samples (AID 1345199). Further: nearly all actives have a fitted effect of over 40% in size. Particulars: GBM patient neurospheres viability, ATP luminescence, 48 h. The essentials: (§1)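 Primary testing used CD133+ neurospheres from four GBM patients, seven concentrations, 48 h exposure and ATP-based viability; confirmation added three slower-growing patient lines.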
The subject of another assay is astro (control astrocytes). The description is as above. Particulars: viability, ATP luminescence, 48 h; series mostly up to 45.9 µM. The method in brief: as §1
The mark [2] stands for this setting: at 45.9 µM (top of the series), tumour line B.
Setting [3] is: at 45.9 µM (top of the series), tumour line D.
Setting [4] is: at 46.1 µM (top of the series), tumour line C.

Structures are written as SMILES. Inconclusive results are not listed. A number with no mark means an inactive call. Calls of active or inactive are those of the source. The call rests on the fitted dose curve; in most records, active means well fitted inhibition curve with a large enough effect; inconclusive means small, poorly fitted or top-dose-only effect; inactive means flat fitted curve, though single readings scatter.
On the % scale 0 is the no-effect control and ±100 the full control effect; potency means the concentration at half of the fitted maximal effect.

For `CCCCC/C=C\C/C=C\C/C=C\CCCCC(=O)O`, the activity, negative = cell killing in assay [1] (setting [2]) is -11.2%; in assay [1] (setting [3]), 2.8%; in assay [1] (setting [4]) it was 1.83%. In addition, in the assay on astro, the Potency result is “inactive”.
In the same order, the values of `CC(O)CN(C)C` (stereo unspecified) are -7.97%, -11.2%, -3.25% and “inactive”.
For `CCN(CC)CCOC(=O)c1cccnc1`, in that order: -9.24%, 9.6%, -9.84% and “inactive”.
Regarding `CC(=NCc1ccccc1)c1ccccc1O`, the values for the activity, negative = cell killing in assay [1] (setting [2]), in assay [1] (setting [3]) and in assay [1] (setting [4]) were -12.5%, -14.9% and 6.85%, respectively. Besides, the Potency entry in the assay on astro was “inactive”.
Regarding `[O]=[Bi][O]C(=O)[O][Bi]=[O]`, the activity, negative = cell killing in assay [1] (setting [2]) was -5.84%; in assay [1] (setting [3]), -17.8%; in assay [1] (setting [4]), 0.454%. Moreover, the Potency entry in the assay on astro was “inactive”.
`O=C1N=C2SCCN2C(=O)C1Cc1ccc(Cl)cc1` (stereo unspecified): the activity, negative = cell killing is -17.4% in assay [1] (setting [2]), -11.7% in assay [1] (setting [3]) and -2.54% in assay [1] (setting [4]). The Potency result with astro is “inactive”.
As for `NC(N)=NCC1COc2ccccc2O1` (stereo unspecified), the activity, negative = cell killing is -11.5% in assay [1] (setting [2]) and -28.1% in assay [1] (setting [3]). Also, the Potency in assay [1] (tumour line A) was 35.5 µM (active). The Potency entry in the assay on astro is “inactive”.
In the case of `O=C(O)c1ccc(OCCn2ccnc2)cc1`, the activity, negative = cell killing in assay [1] (setting [2]) was -11.4%; in assay [1] (setting [3]), -25.4%; in assay [1] (setting [4]) it was -11.9%. Moreover, the Potency entry in the assay with astro was “inactive”.
In the same order, the values of `CCOc1ccc(S(=O)(=O)O)c2cccnc12` are -12%, -2.86%, -26.7% and “inactive”.
For `O=C(OC[C@H]1O[C@](O)(COC(=O)c2cccnc2)[C@@H](OC(=O)c2cccnc2)[C@@H]1OC(=O)c1cccnc1)c1cccnc1`, the activity, negative = cell killing is -19% in assay [1] (setting [2]), -0.117% in assay [1] (setting [3]) and -25.9% in assay [1] (setting [4]). In addition, the Potency result with astro was “inactive”.
Regarding `CN[C@@H]1[C@@H](O)[C@@H](O[C@@H]2[C@@H](O)[C@H](OC3OC(CN)=CCC3N)[C@@H](N)C[C@H]2N)OC[C@]1(C)O` (stereo partly specified), the activity, negative = cell killing in assay [1] (at 20 µM (top of the series), tumour line C) is 5.74%; in assay [1] (at 21.2 µM (top of the series), tumour line B) it was -6.65%; in assay [1] (at 21.3 µM (top of the series), tumour line A), -25.4%. Besides, the Potency result in the assay with astro was “inactive”.
Turning to `CC1CCC(NC(=O)N(CCCl)N=O)CC1` (stereo unspecified), the activity, negative = cell killing was -5.97% in assay [1] (setting [2]), 0.785% in assay [1] (setting [3]) and -19.7% in assay [1] (setting [4]). Also, the Potency result in the assay with astro was “inactive”.
For `C[C@H](O)CN(C)C`, in that order: -3.73%, -16.1%, -13.2% and “inactive”.
Turning to `CCN(CC)C(=O)[C@]1(c2ccccc2)C[C@@H]1CN`, the values for the activity, negative = cell killing in assay [1] (setting [2]), in assay [1] (setting [3]) and in assay [1] (setting [4]) were -4.91%, -13.9% and -22.9%, respectively. Further, in the assay with astro, the Potency result was “inactive”.
As for `C=CCCCCCCCCC(=O)OC`, the activity, negative = cell killing is -4.31% in assay [1] (setting [2]), -1.83% in assay [1] (setting [3]) and 7.19% in assay [1] (setting [4]). Besides, in the assay with astro, the Potency entry is “inactive”.
As to `CC1=C[C@H](O)CC(C)(C)[C@H]1/C=C/C(C)=C/C=C/C(C)=C/C=C/C=C(C)/C=C/C=C(C)/C=C/C1=C(C)C[C@@H](O)CC1(C)C`, the activity, negative = cell killing was -18.9% in assay [1] (setting [2]), -21.1% in assay [1] (setting [3]) and -27.4% in assay [1] (setting [4]). Besides, the Potency entry in the assay on astro was “inactive”.
As to `CCOc1ccc(NC(=S)Nc2ccc(OCC)cc2)cc1`, the figures for the activity, negative = cell killing in assay [1] (setting [2]), in assay [1] (setting [3]) and in assay [1] (setting [4]) were -13.1%, -11.1% and -27.8%, respectively. Moreover, the Potency result in the assay with astro was “inactive”.
As for `CCC[C@@H]1C[C@@H](C(=O)N[C@@H]([C@H]2O[C@H](SC)[C@H](O)[C@@H](O)[C@H]2O)[C@H](C)Cl)N(C)C1`, the activity, negative = cell killing in assay [1] (setting [2]) was 1.77%; in assay [1] (setting [3]) it was -7.32%; in assay [1] (at 46 µM (top of the series), tumour line A), -25.1%. In addition, the Potency entry in the assay with astro is “inactive”.
For `CC(C)(C)NCC(O)c1ccc(O)c(CO)n1` (stereo unspecified), the activity, negative = cell killing was -4.38% in assay [1] (setting [2]), 7.95% in assay [1] (setting [3]) and -15% in assay [1] (setting [4]). For the same molecule, in the assay with astro, the Potency entry is “inactive”.
As for `CC(C)CN(C[C@@H](O)[C@H](Cc1ccccc1)NC(=O)O[C@@H]1CCOC1)S(=O)(=O)c1ccc(N)cc1`, the figures for the activity, negative = cell killing in assay [1] (setting [2]), in assay [1] (setting [3]) and in assay [1] (setting [4]) were -6.03%, -14.3% and -3.48%, respectively. Moreover, the Potency result with astro was “inactive”.
As for `CCCCCCCCCCCCCCCCCC[N+](C)(C)CCC[Si](OC)(OC)OC`, the activity, negative = cell killing is -16.4% in assay [1] (setting [2]), -4.63% in assay [1] (setting [3]) and -7.69% in assay [1] (setting [4]). For the same molecule, in the assay on astro, the Potency result was “inactive”.
With `C[C@@H](O)[C@H]1C(=O)N2C(C(=O)[O-])=C(SC3Cn4cnc[n+]4C3)[C@H](C)[C@H]12` (stereo partly specified), the activity, negative = cell killing was -14.6% in assay [1] (setting [2]), -27.3% in assay [1] (setting [3]) and -6.91% in assay [1] (setting [4]). For the same molecule, the Potency result with astro is “inactive”.
In the case of `COc1ccc(C(=O)c2ccc(C)cc2)c(O)c1`, the activity, negative = cell killing is -19.8% in assay [1] (setting [2]), -4.36% in assay [1] (setting [3]) and -21.4% in assay [1] (setting [4]). Also, the Potency entry with astro is “inactive”.
On to `NC(=O)[C@@H]1C[C@]2(NC(=O)NC2=O)c2cc(F)ccc2O1`, for which the values for the activity, negative = cell killing in assay [1] (setting [2]), in assay [1] (setting [3]) and in assay [1] (setting [4]) were -9.48%, 3.75% and -17.3%, respectively. Further, the Potency entry in the assay with astro was “inactive”.
